Some test systems named below: OVCAR-8 ovarian; OVCAR-5 ovarian; OVCAR-4 ovarian; SK-OV-3 ovarian; OVCAR-3 ovarian; HS 578T breast; NCI/ADR-RES ovarian; T-47D breast; BT-549 breast; MDA-MB-435 melanoma; SW-620 colon; MCF7 breast; HCT-116 colon; HCC-2998 colon; KM12 colon; IGROV1 ovarian.
Test in all cases: NCI-60 one-dose screen, 48 h (100 = growth as untreated, 0 = no growth, -100 = all killed)
Conditions in all cases: 10 µM unless noted

This is part of a sample that, as a whole, favours compounds with a hit. Of some 83,000 tested, about 20% had one in any assay.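 Note: values are percent growth. 100 is the growth of untreated cells, values between 100 and 0 indicate rising inhibition; between -100 and 0 indicates cell death.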 Values without a mark were called inactive. The source made the active and inactive calls. The calls were made as follows: active = growth percent below 10; inactive = the rest.

Turning to `CCCCCCCC1(C)NC(=O)NC1=O` (stereo not drawn), the growth in the assay with OVCAR-8 ovarian was 104%; in the assay with OVCAR-5 ovarian it was 163%; in the assay on OVCAR-4 ovarian, 105%; in the assay with SK-OV-3 ovarian, 114%; in the assay on OVCAR-3 ovarian, 115%; in the assay with HS 578T breast, 114%. Also, the growth in the assay with NCI/ADR-RES ovarian was 138%; in the assay with T-47D breast it was 123%; in the assay on BT-549 breast, 121%; with MDA-MB-435 melanoma, 123%; in the assay with SW-620 colon it was 100%; with MCF7 breast, 97.6%. Besides, the growth was 103% in the assay on HCT-116 colon, 140% in the assay on HCC-2998 colon and 113% in the assay on KM12 colon.
Turning to `COc1ccc(-c2c(N)noc2-c2cc(OC)c3c(c2)OCCO3)cc1`, the growth with OVCAR-8 ovarian was 24.3%; with OVCAR-5 ovarian, 36.5%; with SK-OV-3 ovarian, 8.57% (active); in the assay with IGROV1 ovarian, 24.8%; in the assay on OVCAR-3 ovarian, -24.2% (active); in the assay on HS 578T breast, 25.9%. The growth with NCI/ADR-RES ovarian is -5.69% (active); in the assay with T-47D breast it was 63.7%; in the assay on BT-549 breast, 20.4%; in the assay with MDA-MB-435 melanoma it was -7.52% (active); with SW-620 colon, 27%; in the assay on HCT-116 colon it was 0.565% (active). For the same compound, the results for the growth with HCC-2998 colon and in the assay with KM12 colon were 18.9% and 0.643% (active), respectively.
As to `CCOC(=O)C1=NN(c2ccc(Cl)cc2)C2C3N(c4ccc(Cl)cc4)N=C(C(=O)OCC)N3c3ccccc3N12` (stereo not drawn), the growth is 101% in the assay on OVCAR-8 ovarian; 101% in the assay on OVCAR-5 ovarian; 92.4% with OVCAR-4 ovarian; 115% with SK-OV-3 ovarian; 76.7% in the assay with IGROV1 ovarian; 120% in the assay on HS 578T breast. In addition, the growth was 101% with NCI/ADR-RES ovarian; 102% in the assay on T-47D breast; 123% in the assay on BT-549 breast; 100% in the assay with MDA-MB-435 melanoma; 110% in the assay on SW-620 colon; 85.7% in the assay with MCF7 breast. Further, the growth was 87.9% in the assay on HCT-116 colon, 97.5% in the assay on HCC-2998 colon and 103% in the assay on KM12 colon.
Regarding `O=C(N1CCC(CN=c2cc3n(-c4ccc(Cl)cc4)c4ccccc4nc-3cc2Nc2ccc(Cl)cc2)CC1)N1CC1`, the growth is -67.4% (active) in the assay on OVCAR-8 ovarian; -78.3% (active) in the assay with OVCAR-5 ovarian; -74.6% (active) with OVCAR-4 ovarian; -63.7% (active) in the assay on SK-OV-3 ovarian; -92.3% (active) with IGROV1 ovarian; -56.4% (active) with HS 578T breast. In addition, the growth is -45.5% (active) in the assay with NCI/ADR-RES ovarian; -46.8% (active) in the assay with T-47D breast; -82.5% (active) with BT-549 breast; -29.4% (active) in the assay with MDA-MB-435 melanoma; -83% (active) in the assay with SW-620 colon; -71.6% (active) in the assay with MCF7 breast. In addition, the growth in the assay with HCT-116 colon is -70.9% (active); in the assay on KM12 colon, -63.7% (active).
As to `c1ccc(Nc2nnc(-c3cc(-c4cccnc4)n(-c4ccccc4)n3)s2)cc1`, the growth in the assay on OVCAR-8 ovarian was 59.9%; in the assay on OVCAR-5 ovarian it was 105%; with SK-OV-3 ovarian it was 109%; in the assay with IGROV1 ovarian, 108%; in the assay on OVCAR-3 ovarian, 106%; with HS 578T breast, 119%. Moreover, the growth in the assay with NCI/ADR-RES ovarian was 62.4%; with T-47D breast, 51.3%; in the assay on BT-549 breast, 85.8%; in the assay with MDA-MB-435 melanoma, 80.7%; in the assay on SW-620 colon, 97.1%; in the assay on MCF7 breast, 95.7%. For the same compound, the growth is 76.8% in the assay on HCT-116 colon, 72.5% with HCC-2998 colon and 60.3% with KM12 colon.
Take `CC(C)C/C(=N\NC(=O)c1ccncc1)c1cc(Cl)ccc1O`: the growth is 11.7% in the assay on OVCAR-8 ovarian; 37.3% in the assay with OVCAR-5 ovarian; 14.5% with OVCAR-4 ovarian; 24.5% with SK-OV-3 ovarian; 9.3% (active) with IGROV1 ovarian; 11.1% with OVCAR-3 ovarian. In addition, the growth was 5.17% (active) in the assay on NCI/ADR-RES ovarian; 25.1% with T-47D breast; -1.24% (active) with BT-549 breast; 32.4% with MDA-MB-435 melanoma; 31.1% with SW-620 colon; 5.38% (active) with MCF7 breast. Besides, the growth is 28.1% in the assay on HCC-2998 colon and 25.8% with KM12 colon.
With `Cn1cnc([N+](=O)[O-])c1S(=O)(=O)Oc1ccc(Cl)cc1`, the growth is 76.6% in the assay on OVCAR-8 ovarian; 102% with OVCAR-5 ovarian; 102% with OVCAR-4 ovarian; 104% in the assay with SK-OV-3 ovarian; 69.8% with IGROV1 ovarian; -60.3% (active) with OVCAR-3 ovarian. The growth in the assay with NCI/ADR-RES ovarian is 95.8%; with T-47D breast, -31.1% (active); in the assay on BT-549 breast it was 103%; in the assay on MDA-MB-435 melanoma it was 78.8%; in the assay with SW-620 colon, -31% (active); in the assay on MCF7 breast, 63.7%. The growth is 83.1% in the assay on HCC-2998 colon and 84.9% in the assay with KM12 colon.
Consider `CN(CCOc1ccc(CC2SC(=O)NC2=O)cc1)c1ccccn1` (stereo not drawn), for which the growth in the assay with OVCAR-8 ovarian was 91.9%; in the assay on OVCAR-5 ovarian it was 95.2%; with SK-OV-3 ovarian, 106%; in the assay on IGROV1 ovarian it was 97.9%; in the assay on OVCAR-3 ovarian, 110%; in the assay with HS 578T breast, 100%. In addition, the growth with NCI/ADR-RES ovarian is 101%; in the assay on T-47D breast, 102%; with BT-549 breast, 104%; in the assay with MDA-MB-435 melanoma it was 98.3%; in the assay with SW-620 colon, 102%; in the assay with HCT-116 colon it was 103%. In addition, the growth in the assay on KM12 colon was 96.3%.
Regarding `CCOC(=O)c1ccccc1OC(=O)NNc1ccccc1`, the growth is 71.3% with OVCAR-8 ovarian; 83.7% in the assay on OVCAR-5 ovarian; 63.6% with OVCAR-4 ovarian; 93.7% in the assay on SK-OV-3 ovarian; 60.4% in the assay on IGROV1 ovarian; 77.7% in the assay with OVCAR-3 ovarian. Also, the growth with NCI/ADR-RES ovarian was 58.1%; in the assay on BT-549 breast it was 48.3%; in the assay on MDA-MB-435 melanoma, 50%; in the assay on SW-620 colon it was 45.6%; in the assay on MCF7 breast, 50.3%; in the assay on HCT-116 colon, 70.8%. Besides, the growth was 40% in the assay with HCC-2998 colon and 55% with KM12 colon.
Regarding `CC(O)c1nc2c(c(=O)n(C)c(=O)n2C)n1C` (stereo not drawn), the growth in the assay with OVCAR-8 ovarian is 105%; in the assay with OVCAR-5 ovarian, 104%; with OVCAR-4 ovarian it was 104%; in the assay with SK-OV-3 ovarian, 102%; in the assay on OVCAR-3 ovarian, 108%; in the assay with HS 578T breast, 118%. The growth in the assay with NCI/ADR-RES ovarian was 113%; with T-47D breast, 97.6%; in the assay on BT-549 breast, 109%; in the assay on MDA-MB-435 melanoma, 111%; with SW-620 colon, 110%; in the assay with MCF7 breast, 102%. The values for the growth in the assay with HCT-116 colon, in the assay on HCC-2998 colon and in the assay on KM12 colon were 90.2%, 103% and 113%, respectively.
